PMC7862700, “An all-to-all approach to the identification of sequence-specific readers for epigenetic DNA modifications on cytosine”

How the values were obtained:
Assay in all cases: DAPPL (digital affinity profiling via proximity ligation, sequencing); 10 mM Tris-HCl pH 7.5, 50 mM NaCl, 1 mM DTT, 4% glycerol, room temperature, 30 min; GST-TFs on glutathione beads, 16-mer random dsDNA library, 0.1% formaldehyde crosslink after washing; high values mean tight binding
[1] = target: T1, FLI1 (Homo sapiens, UniProt Q01543 1-452); details: protein: recombinant; tags: N-terminal GST; dsDNA, one strand shown
T1 sequence: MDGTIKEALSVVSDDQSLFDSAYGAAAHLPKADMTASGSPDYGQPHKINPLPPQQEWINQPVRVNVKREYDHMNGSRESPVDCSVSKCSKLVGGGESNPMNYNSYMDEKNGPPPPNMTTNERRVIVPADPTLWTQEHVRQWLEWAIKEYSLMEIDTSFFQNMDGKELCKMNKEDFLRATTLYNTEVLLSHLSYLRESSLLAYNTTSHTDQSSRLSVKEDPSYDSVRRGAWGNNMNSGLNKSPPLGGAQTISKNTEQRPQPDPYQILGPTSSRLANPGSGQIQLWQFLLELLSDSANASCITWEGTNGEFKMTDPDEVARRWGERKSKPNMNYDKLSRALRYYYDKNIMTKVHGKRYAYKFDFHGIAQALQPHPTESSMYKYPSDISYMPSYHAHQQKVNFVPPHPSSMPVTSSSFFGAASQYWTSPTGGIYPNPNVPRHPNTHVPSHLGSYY
How it was run: (§1)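 A tag-only sample was pooled with DNA-barcoded human transcription factors that had been expressed in yeast as GST fusions and captured on glutathione beads. The pools were incubated for 30 min at room temperature with 200 nmole of a random double-stranded 16-mer DNA library in Tris/NaCl/DTT/glycerol buffer, then washed, crosslinked with 0.1% formaldehyde, proximity-ligated (BsaI/T4 ligase, 1 h, 37 °C), PCR-amplified and sequenced on an Illumina NextSeq500. Binding signal is each hexamer's read frequency for a factor divided by its frequency for the tag-only sample.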

[2] = target: T2, ELK1 (Homo sapiens, UniProt P19419 1-428); details: protein: recombinant; tags: N-terminal GST; dsDNA, one strand shown
T2 sequence: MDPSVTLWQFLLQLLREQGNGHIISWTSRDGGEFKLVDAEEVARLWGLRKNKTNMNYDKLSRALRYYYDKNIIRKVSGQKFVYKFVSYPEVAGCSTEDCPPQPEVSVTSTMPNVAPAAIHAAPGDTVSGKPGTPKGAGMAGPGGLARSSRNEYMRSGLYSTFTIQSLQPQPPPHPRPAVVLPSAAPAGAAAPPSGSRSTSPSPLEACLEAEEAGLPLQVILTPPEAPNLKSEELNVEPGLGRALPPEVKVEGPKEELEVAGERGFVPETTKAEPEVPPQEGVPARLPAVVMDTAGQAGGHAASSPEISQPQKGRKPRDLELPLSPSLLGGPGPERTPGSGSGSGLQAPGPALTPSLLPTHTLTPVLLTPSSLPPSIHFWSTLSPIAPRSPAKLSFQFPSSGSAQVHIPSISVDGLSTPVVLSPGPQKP
How it was run: as §1

[3] = target: T3, GABPA (Homo sapiens, UniProt Q06546 1-454); details: protein: recombinant; tags: N-terminal GST; dsDNA, one strand shown
T3 sequence: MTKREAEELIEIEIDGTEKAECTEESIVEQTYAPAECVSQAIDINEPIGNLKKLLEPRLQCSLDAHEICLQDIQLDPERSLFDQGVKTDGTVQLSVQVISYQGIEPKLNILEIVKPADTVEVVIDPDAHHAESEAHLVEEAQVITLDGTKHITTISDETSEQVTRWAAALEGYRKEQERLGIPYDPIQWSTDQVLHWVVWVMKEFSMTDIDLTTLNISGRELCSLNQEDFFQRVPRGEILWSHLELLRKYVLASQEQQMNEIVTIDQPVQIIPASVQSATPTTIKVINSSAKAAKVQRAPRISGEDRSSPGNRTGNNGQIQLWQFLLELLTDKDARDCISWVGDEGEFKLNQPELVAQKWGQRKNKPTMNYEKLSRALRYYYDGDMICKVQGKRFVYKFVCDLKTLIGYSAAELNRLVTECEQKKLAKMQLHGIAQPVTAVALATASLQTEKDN
How it was run: as §1

[4] = target: T4, ERG (Homo sapiens, UniProt P11308 1-479); details: protein: recombinant; tags: N-terminal GST; dsDNA, one strand shown
T4 sequence: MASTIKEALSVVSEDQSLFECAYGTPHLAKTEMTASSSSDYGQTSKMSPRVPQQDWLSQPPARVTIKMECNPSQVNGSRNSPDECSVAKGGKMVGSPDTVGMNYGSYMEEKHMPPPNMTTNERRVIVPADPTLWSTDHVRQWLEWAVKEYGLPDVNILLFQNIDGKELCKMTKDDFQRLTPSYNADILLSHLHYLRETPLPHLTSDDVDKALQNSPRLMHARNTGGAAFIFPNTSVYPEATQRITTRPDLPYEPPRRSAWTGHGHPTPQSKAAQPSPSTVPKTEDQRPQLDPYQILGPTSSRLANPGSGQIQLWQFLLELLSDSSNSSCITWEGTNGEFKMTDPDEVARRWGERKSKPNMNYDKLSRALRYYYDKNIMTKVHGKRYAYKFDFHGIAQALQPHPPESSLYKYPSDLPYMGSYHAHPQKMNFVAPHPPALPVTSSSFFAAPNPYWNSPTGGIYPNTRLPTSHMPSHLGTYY
How it was run: as §1

[5] = target: ELF1 (Homo sapiens, UniProt P32519 1-619); details: protein: recombinant; tags: N-terminal GST; dsDNA, one strand shown
How it was run: as §1

[6] = target: T5, EHF (Homo sapiens, UniProt Q9NZC4 1-300); details: protein: recombinant; tags: N-terminal GST; dsDNA, one strand shown
T5 sequence: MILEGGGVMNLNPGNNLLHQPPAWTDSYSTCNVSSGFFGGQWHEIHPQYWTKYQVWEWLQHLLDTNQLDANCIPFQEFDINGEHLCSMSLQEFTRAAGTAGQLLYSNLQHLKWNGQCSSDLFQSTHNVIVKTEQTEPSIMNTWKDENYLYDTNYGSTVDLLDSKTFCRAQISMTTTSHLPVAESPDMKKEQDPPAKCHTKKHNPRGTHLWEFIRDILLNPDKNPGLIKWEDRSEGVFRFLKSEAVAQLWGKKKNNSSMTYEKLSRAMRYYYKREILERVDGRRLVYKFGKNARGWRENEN
How it was run: as §1

[7] = target: SPI1 (Homo sapiens, UniProt P17947 1-270); details: protein: recombinant; tags: N-terminal GST; dsDNA, one strand shown
How it was run: as §1

[8] = target: SPIB (Homo sapiens, UniProt Q01892 1-262); details: protein: recombinant; tags: N-terminal GST; dsDNA, one strand shown
How it was run: as §1

[9] = target: T6, ELK3 (Homo sapiens, UniProt P41970 1-407); details: protein: recombinant; tags: N-terminal GST; dsDNA, one strand shown
T6 sequence: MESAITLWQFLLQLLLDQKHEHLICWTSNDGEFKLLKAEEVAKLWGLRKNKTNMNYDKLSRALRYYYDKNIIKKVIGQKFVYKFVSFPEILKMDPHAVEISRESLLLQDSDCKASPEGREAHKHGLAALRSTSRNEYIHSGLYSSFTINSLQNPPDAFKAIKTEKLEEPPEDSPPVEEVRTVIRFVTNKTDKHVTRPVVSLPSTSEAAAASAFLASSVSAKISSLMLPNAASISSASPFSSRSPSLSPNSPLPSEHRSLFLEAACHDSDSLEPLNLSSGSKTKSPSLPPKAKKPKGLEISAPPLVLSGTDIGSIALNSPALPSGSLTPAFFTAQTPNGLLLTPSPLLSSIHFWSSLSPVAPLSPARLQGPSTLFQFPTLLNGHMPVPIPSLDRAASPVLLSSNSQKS
How it was run: as §1

[10] = target: T7, FEV (Homo sapiens, UniProt Q99581 1-238); details: protein: recombinant; tags: N-terminal GST; dsDNA, one strand shown
T7 sequence: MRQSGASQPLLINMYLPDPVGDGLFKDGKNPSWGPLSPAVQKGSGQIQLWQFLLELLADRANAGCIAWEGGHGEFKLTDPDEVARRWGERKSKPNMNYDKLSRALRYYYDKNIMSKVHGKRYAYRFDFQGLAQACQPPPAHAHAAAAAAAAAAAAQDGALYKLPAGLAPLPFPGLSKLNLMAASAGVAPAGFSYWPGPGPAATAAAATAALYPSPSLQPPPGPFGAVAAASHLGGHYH
How it was run: as §1

[11] = target: ETV5 (Homo sapiens, UniProt P41161 1-510); details: protein: recombinant; tags: N-terminal GST; dsDNA, one strand shown
How it was run: as §1

[12] = target: HSF1 (Homo sapiens, UniProt Q00613 1-529); details: protein: recombinant; tags: N-terminal GST; chain copies: 3; dsDNA, one strand shown
How it was run: as §1

[13] = target: T8, SPIC (Homo sapiens, UniProt Q8N5J4 1-248); details: protein: recombinant; tags: N-terminal GST; dsDNA, one strand shown
T8 sequence: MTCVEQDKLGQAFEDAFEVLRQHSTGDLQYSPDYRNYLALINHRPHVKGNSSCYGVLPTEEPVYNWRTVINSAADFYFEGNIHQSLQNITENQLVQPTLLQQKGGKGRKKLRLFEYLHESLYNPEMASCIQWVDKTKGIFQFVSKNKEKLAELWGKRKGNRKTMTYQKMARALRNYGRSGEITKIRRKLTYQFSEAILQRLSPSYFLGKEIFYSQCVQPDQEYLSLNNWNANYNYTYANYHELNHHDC
How it was run: as §1

[14] = target: ELF4 (Homo sapiens, UniProt Q99607 1-663); details: protein: recombinant; tags: N-terminal GST; dsDNA, one strand shown
How it was run: as §1

[15] = target: T9, ELK4 (Homo sapiens, UniProt P28324-2 1-405); details: protein: recombinant; tags: N-terminal GST; dsDNA, one strand shown
T9 sequence: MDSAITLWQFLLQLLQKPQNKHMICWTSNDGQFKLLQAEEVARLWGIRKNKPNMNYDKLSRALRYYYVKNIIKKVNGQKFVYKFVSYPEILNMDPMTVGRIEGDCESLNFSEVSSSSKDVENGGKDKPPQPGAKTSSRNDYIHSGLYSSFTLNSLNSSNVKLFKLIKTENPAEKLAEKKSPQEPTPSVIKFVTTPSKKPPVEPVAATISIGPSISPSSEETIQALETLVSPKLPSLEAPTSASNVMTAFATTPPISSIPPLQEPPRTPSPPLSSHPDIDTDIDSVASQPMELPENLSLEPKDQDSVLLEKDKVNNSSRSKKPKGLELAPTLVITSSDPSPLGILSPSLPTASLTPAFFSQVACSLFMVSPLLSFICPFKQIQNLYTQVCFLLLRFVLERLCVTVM
How it was run: as §1

[16] = target: T10, ETV2 (Homo sapiens, UniProt O00321 1-342); details: protein: recombinant; tags: N-terminal GST; dsDNA, one strand shown
T10 sequence: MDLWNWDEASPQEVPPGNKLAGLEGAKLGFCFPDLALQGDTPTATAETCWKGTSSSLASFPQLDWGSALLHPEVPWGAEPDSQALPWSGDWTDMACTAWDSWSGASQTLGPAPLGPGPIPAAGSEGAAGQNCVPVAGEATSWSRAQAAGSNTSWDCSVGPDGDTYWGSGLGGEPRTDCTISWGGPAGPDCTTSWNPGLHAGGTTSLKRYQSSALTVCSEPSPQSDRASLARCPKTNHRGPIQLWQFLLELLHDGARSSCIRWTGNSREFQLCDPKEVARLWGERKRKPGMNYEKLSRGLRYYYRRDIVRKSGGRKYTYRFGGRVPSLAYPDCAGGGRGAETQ
How it was run: as §1

[17] = target: T11, ELF3 (Homo sapiens, UniProt P78545 1-371); details: protein: recombinant; tags: N-terminal GST; dsDNA, one strand shown
T11 sequence: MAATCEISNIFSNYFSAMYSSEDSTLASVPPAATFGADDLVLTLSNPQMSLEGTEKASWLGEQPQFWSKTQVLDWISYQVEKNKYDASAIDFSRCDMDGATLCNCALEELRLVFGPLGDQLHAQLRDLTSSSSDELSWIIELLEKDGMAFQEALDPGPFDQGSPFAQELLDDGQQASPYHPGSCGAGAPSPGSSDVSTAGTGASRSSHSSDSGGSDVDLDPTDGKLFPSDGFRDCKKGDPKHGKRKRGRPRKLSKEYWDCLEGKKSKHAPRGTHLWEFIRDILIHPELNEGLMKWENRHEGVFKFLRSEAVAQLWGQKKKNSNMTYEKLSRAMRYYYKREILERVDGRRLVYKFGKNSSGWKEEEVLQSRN
How it was run: as §1

[18] = target: ETV1 (Homo sapiens, UniProt P50549 1-477); details: protein: recombinant; tags: N-terminal GST; dsDNA, one strand shown
How it was run: as §1

Chain of HSF1 (Q00613 whole entry): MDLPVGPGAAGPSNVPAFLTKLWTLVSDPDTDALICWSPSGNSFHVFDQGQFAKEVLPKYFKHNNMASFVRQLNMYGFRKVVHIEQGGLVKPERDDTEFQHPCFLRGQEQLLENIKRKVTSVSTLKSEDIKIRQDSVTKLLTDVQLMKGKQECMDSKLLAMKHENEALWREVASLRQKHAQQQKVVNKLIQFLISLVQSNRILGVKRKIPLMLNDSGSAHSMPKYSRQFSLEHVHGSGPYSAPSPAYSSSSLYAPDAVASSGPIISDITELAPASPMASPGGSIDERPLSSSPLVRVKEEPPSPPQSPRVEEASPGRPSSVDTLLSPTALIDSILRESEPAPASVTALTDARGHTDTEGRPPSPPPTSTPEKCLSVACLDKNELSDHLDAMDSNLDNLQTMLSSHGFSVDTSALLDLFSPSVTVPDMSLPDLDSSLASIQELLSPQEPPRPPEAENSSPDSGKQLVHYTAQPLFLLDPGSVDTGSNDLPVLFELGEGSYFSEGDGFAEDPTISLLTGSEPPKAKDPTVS
Chain of SPIB (Q01892 whole entry): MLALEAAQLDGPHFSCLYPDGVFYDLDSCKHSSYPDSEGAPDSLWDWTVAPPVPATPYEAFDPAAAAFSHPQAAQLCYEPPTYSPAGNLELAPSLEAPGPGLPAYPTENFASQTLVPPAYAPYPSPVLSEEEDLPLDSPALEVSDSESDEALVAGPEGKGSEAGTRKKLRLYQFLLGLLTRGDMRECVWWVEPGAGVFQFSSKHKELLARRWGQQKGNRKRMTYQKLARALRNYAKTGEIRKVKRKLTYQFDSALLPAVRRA
Chain of ELF1 (P32519 whole entry): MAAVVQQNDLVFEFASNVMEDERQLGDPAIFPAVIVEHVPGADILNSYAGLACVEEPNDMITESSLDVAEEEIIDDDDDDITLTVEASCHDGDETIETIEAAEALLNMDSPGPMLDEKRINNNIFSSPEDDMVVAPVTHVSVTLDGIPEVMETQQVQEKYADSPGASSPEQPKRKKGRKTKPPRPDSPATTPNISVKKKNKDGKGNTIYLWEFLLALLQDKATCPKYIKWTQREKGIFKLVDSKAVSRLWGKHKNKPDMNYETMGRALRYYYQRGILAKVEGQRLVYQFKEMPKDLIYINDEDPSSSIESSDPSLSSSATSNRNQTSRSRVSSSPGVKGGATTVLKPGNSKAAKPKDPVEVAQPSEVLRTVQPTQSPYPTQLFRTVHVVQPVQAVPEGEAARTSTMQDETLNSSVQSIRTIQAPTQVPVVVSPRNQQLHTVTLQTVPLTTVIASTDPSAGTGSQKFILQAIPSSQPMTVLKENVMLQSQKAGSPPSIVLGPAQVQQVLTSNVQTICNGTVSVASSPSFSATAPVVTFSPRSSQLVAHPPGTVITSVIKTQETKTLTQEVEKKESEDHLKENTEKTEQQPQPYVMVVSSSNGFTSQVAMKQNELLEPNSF
Chain of ETV5 (P41161 whole entry): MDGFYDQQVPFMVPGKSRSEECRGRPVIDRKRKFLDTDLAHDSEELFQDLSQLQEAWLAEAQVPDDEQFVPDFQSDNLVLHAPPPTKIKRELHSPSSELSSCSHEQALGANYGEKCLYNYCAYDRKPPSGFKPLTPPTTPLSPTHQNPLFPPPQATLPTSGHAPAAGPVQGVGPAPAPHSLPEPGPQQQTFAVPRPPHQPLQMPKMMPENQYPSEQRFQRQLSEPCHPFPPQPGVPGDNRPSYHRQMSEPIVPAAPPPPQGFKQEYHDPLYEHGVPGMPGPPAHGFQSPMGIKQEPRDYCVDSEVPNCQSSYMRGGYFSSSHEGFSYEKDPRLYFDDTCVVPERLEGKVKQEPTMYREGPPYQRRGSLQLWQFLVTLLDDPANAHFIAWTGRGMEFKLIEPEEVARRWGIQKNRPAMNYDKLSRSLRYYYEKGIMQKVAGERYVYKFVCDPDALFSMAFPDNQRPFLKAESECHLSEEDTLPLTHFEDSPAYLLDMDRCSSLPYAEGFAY
Chain of ELF4 (Q99607 whole entry): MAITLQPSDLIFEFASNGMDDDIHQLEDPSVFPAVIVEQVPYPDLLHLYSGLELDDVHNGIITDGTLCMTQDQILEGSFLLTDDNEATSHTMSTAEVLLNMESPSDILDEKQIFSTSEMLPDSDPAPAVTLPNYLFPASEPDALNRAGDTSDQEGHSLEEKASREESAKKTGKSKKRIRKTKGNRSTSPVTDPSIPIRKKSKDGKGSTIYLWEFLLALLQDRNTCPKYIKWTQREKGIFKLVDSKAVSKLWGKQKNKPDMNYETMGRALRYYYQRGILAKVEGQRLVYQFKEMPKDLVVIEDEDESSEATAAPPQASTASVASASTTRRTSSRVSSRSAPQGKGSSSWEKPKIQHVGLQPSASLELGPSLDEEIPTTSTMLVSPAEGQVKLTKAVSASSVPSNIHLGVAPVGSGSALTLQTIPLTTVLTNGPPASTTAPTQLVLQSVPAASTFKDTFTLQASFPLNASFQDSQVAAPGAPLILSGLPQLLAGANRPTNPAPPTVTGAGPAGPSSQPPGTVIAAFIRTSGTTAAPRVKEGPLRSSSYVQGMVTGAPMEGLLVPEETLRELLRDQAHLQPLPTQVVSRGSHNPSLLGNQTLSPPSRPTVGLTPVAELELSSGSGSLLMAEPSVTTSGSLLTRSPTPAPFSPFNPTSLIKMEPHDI
Chain of ETV1 (P50549 whole entry): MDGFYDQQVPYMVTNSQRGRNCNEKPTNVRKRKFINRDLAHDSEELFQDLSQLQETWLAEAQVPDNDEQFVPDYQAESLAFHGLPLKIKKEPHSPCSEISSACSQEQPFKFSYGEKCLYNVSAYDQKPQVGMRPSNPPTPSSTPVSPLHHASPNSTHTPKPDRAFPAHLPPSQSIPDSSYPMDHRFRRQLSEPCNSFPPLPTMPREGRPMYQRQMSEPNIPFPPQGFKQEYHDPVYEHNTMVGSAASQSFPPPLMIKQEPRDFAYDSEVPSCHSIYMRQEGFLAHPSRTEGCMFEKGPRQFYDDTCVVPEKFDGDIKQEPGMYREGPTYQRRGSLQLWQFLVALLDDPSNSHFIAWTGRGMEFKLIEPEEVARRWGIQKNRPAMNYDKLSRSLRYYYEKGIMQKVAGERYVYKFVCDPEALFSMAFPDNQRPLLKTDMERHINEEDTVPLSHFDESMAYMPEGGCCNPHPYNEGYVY

CACTGG
binding signal [1]: 1.15 fold enrichment (6-mer frequency, TF over GST control)
binding signal [2]: 1.07 fold enrichment (6-mer frequency, TF over GST control)
binding signal [3]: 1.15 fold enrichment (6-mer frequency, TF over GST control)
binding signal [4]: 1.12 fold enrichment (6-mer frequency, TF over GST control)
binding signal [5]: 1.17 fold enrichment (6-mer frequency, TF over GST control)
binding signal [6]: 1.05 fold enrichment (6-mer frequency, TF over GST control)
binding signal [7]: 1.03 fold enrichment (6-mer frequency, TF over GST control)
binding signal [8]: 1.11 fold enrichment (6-mer frequency, TF over GST control)
binding signal [9]: 1.02 fold enrichment (6-mer frequency, TF over GST control)
binding signal [10]: 1.07 fold enrichment (6-mer frequency, TF over GST control)
binding signal [11]: 1.13 fold enrichment (6-mer frequency, TF over GST control)
binding signal [12]: 1.16 fold enrichment (6-mer frequency, TF over GST control)
binding signal [13]: 1.24 fold enrichment (6-mer frequency, TF over GST control)
binding signal [14]: 1.04 fold enrichment (6-mer frequency, TF over GST control)
binding signal [15]: 1.05 fold enrichment (6-mer frequency, TF over GST control)
binding signal [16]: 1.22 fold enrichment (6-mer frequency, TF over GST control)
binding signal [17]: 1.11 fold enrichment (6-mer frequency, TF over GST control)
binding signal [18]: 1.22 fold enrichment (6-mer frequency, TF over GST control)
